The structures appear in SMILES notation. Results filed as inconclusive are left out. Calls of active or inactive are those of the source. Calls follow the shape of the full dose curve.
% is scaled to controls: 0 for no effect and ±100 for the full control effect; potency is read from the fitted curve at half-maximal effect.

The target in the assay is Thyrotropin receptor (Homo sapiens) (UniProt P16473). Kind of assay: qHTS assay to identify small molecule antagonists of the thyroid stimulating hormone receptor (TSHR) signaling pathway (AID 1259385). Also: nearly all actives have a fitted effect of over 20% in size. Conditions: TSHR-HEK293 cAMP HTRF, TSH-stimulated antagonist mode; series mostly up to 92.4 µM; activity change, negative = inhibition: at the top concentration. An excerpt: U.S. Tox21 Program National Center for Advancing Translational Sciences [NCATS] NIH Chemical Genomics Center [NCGC] U.S. Environmental Protection Agency [EPA] National Institutes of Environmental Health Sciences [NIEHS] National Toxicology Program [NTP] U.S. Food and Drug Administration [FDA] Tox21 Assay Overview: TSHR is the receptor for thyrotropin (thyroid stimulating hormone or TSH), a member of the glycoprotein hormone family. TSH is released by the anterior pituitary gland and is the main regulator of thyroid gland growth and development. Upon binding circulating thyrotropin, a G-protein signal cascade activates adenylyl cyclase and […] cAMP concentration is increased. cAMP is a key second messenger involved extensively in cellular signal transduction pathways associated with the majority of G-protein coupled receptors (GPCRs). The activation of these GPCRs by neurotransmitters, lipids, nucleotides, peptides and hormones results in the activation or the inhibition of plasma membrane-bound adenylate cyclase through heterotrimeric G-proteins. A cell-based TSHR assay can be used to screen chemical compounds that modulate TSHR either in agonist or antagonist mode.
Sequence of Thyrotropin receptor (Homo sapiens) (P16473 whole entry, looked up): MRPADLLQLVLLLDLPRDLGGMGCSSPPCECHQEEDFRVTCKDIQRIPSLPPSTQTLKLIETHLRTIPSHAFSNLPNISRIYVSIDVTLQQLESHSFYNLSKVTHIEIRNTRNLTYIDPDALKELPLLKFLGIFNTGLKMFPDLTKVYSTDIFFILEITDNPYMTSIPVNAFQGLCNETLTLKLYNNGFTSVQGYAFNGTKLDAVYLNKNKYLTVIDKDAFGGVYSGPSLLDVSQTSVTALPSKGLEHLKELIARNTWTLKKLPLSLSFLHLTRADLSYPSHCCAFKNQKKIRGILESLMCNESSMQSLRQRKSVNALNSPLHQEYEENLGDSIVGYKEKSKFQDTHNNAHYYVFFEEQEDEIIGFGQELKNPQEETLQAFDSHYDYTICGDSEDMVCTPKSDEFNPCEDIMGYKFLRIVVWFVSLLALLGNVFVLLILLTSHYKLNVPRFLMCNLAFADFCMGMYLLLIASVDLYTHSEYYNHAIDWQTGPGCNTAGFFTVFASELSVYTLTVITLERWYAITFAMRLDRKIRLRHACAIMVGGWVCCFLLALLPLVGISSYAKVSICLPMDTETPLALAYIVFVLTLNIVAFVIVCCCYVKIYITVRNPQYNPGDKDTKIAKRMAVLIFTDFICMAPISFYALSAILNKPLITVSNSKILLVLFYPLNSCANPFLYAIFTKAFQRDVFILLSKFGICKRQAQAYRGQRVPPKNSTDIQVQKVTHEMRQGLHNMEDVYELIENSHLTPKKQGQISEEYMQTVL
Tox21 Assay Protocol Summary: TSHR-Hek293 cells were dispensed at 800 cells/4uL/well in 1536-well white plates using a Multidrop dispenser. After the assay plates were incubated at a 37C/5% CO2 incubator for 18 hrs, 23 nL of compounds dissolved in DMSO, positive controls or DMSO only was transferred to the assay plate by a pin tool, followed by 1 ul medium containing Ro20-1724. For the antagonist mode screening, 1 uL of TSH was added on the top of the cell/compound mixtures to achieve a final agonist concentration of 1.5 ng/mL. After 30 min of incubation at room temperature, 2.5 ul/well of cAMP-d2 and 2.5 ul/well of anti-cAMP-cryptate were added respectively into the assay plates using a Flying Reagent Dispenser. The plates were incubated at room temperature for 1 hr. The fluorescence intensity in the plates was measured using an Envision plate reader. Each test compound was measured at 15 concentrations and in triplicates.
For `CN(C)c1ccc(SC#N)cc1`, the “activity change, negative = inhibition” value is -0.222% (inactive).

In the case of `OCc1c[nH]c2ccccc12`, the “activity change, negative = inhibition” value is 1.2% (inactive).

Regarding `CC(C)n1nc(-c2cc3cc(O)ccc3[nH]2)c2c(N)ncnc21`, the “activity change, negative = inhibition” value is 8.4% [at 42.5 µM] (inactive).

Consider `CCCCN1CCCC[C@H]1C(=O)Nc1c(C)cccc1C`, for which the “activity change, negative = inhibition” value is -1.98% [at 42.5 µM] (inactive).

As to `Nc1c(Cl)cc(Cl)cc1Cl`, the “activity change, negative = inhibition” value was -0.32% (inactive).

Take `On1ccccc1=S`: the “activity change, negative = inhibition” value was 0.202% (inactive).

Regarding `O=C(Nc1ccc(Oc2ccc(Cl)cc2)c(Cl)c1)c1cc(I)cc(I)c1O`, the “activity change, negative = inhibition” value was 5.38% [at 42.5 µM] (inactive).

As to `O=C1Cc2cc(CCN3CCN(c4nsc5ccccc45)CC3)c(Cl)cc2N1`, the “activity change, negative = inhibition” value was -0.148% [at 42.5 µM] (inactive).

With `O=C(OCC(COC(=O)c1ccccc1)(COC(=O)c1ccccc1)COC(=O)c1ccccc1)c1ccccc1`, the “activity change, negative = inhibition” value was 0.126% (inactive).

In the case of `CCCCCCCC[P+](CCCCCCCC)(CCCCCCCC)CCCCCCCC`, the Potency is 68.2 µM (active).

As to `CCCCCCCCCCCCCCCC(=O)OC[C@H](O)[C@H]1OC(=O)C(O)=C1O`, the “activity change, negative = inhibition” value is -3.38% (inactive).

In the case of `Cc1cc(O)c(C(C)(C)C)cc1C(C)(C)C`, the “activity change, negative = inhibition” value is -6.38% (inactive).

As to `CCC(C)(C)C1CCCCC1OC(C)=O` (stereo not given), the “activity change, negative = inhibition” value is 3.09% (inactive).

Take `Cc1onc(-c2ccccc2Cl)c1C(=O)N[C@@H]1C(=O)N2[C@@H]1SC(C)(C)[C@@H]2C(=O)O`: the “activity change, negative = inhibition” value was 0.721% [at 42.5 µM] (inactive).

For the compound `CCCCCCCCn1sc(Cl)c(Cl)c1=O`, the Potency is 61.1 µM (active).

As for `C=CC(=O)OCC(CO)(COC(=O)C=C)COC(=O)C=C`, the Potency result is “inactive”.

On to `CCCCc1oc2ccc(NS(C)(=O)=O)cc2c1C(=O)c1ccc(OCCCN(CCCC)CCCC)cc1`, for which the Potency was 29.8 µM (active).

As for `C[C@]12CCC(=O)C=C1CC[C@@H]1[C@@H]2[C@@H](O)C[C@@]2(C)[C@H]1CC[C@]2(O)C(=O)COC(=O)CCC(=O)O`, the “activity change, negative = inhibition” value is 2.12% [at 42.5 µM] (inactive).

For the compound `CCCCN1C(=O)[C@@H]([C@H](O)C2CCCCC2)NC(=O)C12CCN(Cc1ccc(Oc3ccc(C(=O)O)cc3)cc1)CC2`, the “activity change, negative = inhibition” value is -1.61% (inactive).

Take `O=C(c1ccc(F)cc1)C1CCN(CCn2c(=O)[nH]c3ccccc3c2=O)CC1`: the “activity change, negative = inhibition” value is -0.419% [at 42.5 µM] (inactive).

Regarding `CC(C)(C)c1ccc(C(=O)CCCN2CCC(OC(c3ccccc3)c3ccccc3)CC2)cc1`, the “activity change, negative = inhibition” value was 2.97% [at 42.5 µM] (inactive).

For `O=CC=C(c1ccccc1)c1ccccc1`, the “activity change, negative = inhibition” value is -3.23% (inactive).

Turning to `CCCCCCCCCCCC(=O)NCCCN(C)C`, the Potency is 61.1 µM (active).

For `Cc1ccc(-n2nc(C(C)(C)C)cc2NC(=O)Nc2ccc(OCCN3CCOCC3)c3ccccc23)cc1`, the “activity change, negative = inhibition” value is -7.59% [at 42.5 µM] (inactive).

Regarding `Cc1cc(=O)oc2cc(N(C)C)ccc12`, the “activity change, negative = inhibition” value is -0.2% (inactive).

For the compound `Nc1ccc2c3c(cccc13)-c1ccccc1-2`, the “activity change, negative = inhibition” value is -8.11% (inactive).

For `CCOC(=O)O[C@]1(C(=O)OCCl)CC[C@H]2[C@@H]3CCC4=CC(=O)C=C[C@]4(C)[C@H]3[C@@H](O)C[C@@]21C`, the “activity change, negative = inhibition” value is 1.03% [at 42.5 µM] (inactive).

Turning to `CCCCCCCCCCCCCCCCCC[N+](C)(C)C`, the “activity change, negative = inhibition” value is -6.24% (inactive).

In the case of `Cc1ccc2oc(CN(Cc3ccccc3)C(=O)Nc3c(F)cc(F)cc3F)c(-c3ccc(Cl)cc3)c2c1`, the “activity change, negative = inhibition” value is -1.85% (inactive).

`CCCCCCOC(=O)c1ccc(O)cc1`: the “activity change, negative = inhibition” value was -0.881% (inactive).

Regarding `O=C(NO)C1(NS(=O)(=O)c2ccc(Oc3ccc(F)cc3)cc2)CCOCC1`, the “activity change, negative = inhibition” value is -0.351% (inactive).

Take `CC(=O)OCC(C)OC(C)=O` (stereo not given): the “activity change, negative = inhibition” value was 2.02% (inactive).

Consider `Nc1nc2ccccc2n1Cc1ccc(F)cc1`, for which the “activity change, negative = inhibition” value is 1.14% [at 42.5 µM] (inactive).

Consider `CN(C)c1ccc(C2(c3ccc(N(C)C)cc3)OC(=O)c3cc(N(C)C)ccc32)cc1`, for which the “activity change, negative = inhibition” value is 1.07% (inactive).

`CCCCCOc1ccccc1/C(=C\SC)n1ccnc1`: the “activity change, negative = inhibition” value is 4.94% [at 42.5 µM] (inactive).

`O=C(c1ccc(O)cc1O)c1ccc(O)cc1O`: the “activity change, negative = inhibition” value was -4.83% (inactive).

On to `O=C(O)c1cc(O)c2c(c1)C(=O)c1cccc(O)c1C2=O`, for which the “activity change, negative = inhibition” value was -0.672% (inactive).

On to `COc1cccc(N)c1`, for which the “activity change, negative = inhibition” value is 2.72% (inactive).

Consider `CCN(C(=O)N(CC)c1ccccc1)c1ccccc1`, for which the “activity change, negative = inhibition” value is -0.344% (inactive).

`COC(=O)c1cc(Cl)ccc1OC`: the “activity change, negative = inhibition” value was 3.37% [at 42.5 µM] (inactive).

The record behind these values is PubChem BioAssay (Tox21).
